Each structure is given as a SMILES string. Among all 62,000 compounds or so, about 420 (0.68%) were called active.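 Rule for the calls: active = inhibition above the mean of all tested compounds plus 3 SD (cut at about 43% in these data); inactive = the rest.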 This excerpt belongs to a sample that is enriched for actives.

What is called inhibition is the change of the read-out against control, counted positive when it falls.

Sequence of 5-hydroxytryptamine receptor 1A (Homo sapiens) (P08908 whole entry, looked up): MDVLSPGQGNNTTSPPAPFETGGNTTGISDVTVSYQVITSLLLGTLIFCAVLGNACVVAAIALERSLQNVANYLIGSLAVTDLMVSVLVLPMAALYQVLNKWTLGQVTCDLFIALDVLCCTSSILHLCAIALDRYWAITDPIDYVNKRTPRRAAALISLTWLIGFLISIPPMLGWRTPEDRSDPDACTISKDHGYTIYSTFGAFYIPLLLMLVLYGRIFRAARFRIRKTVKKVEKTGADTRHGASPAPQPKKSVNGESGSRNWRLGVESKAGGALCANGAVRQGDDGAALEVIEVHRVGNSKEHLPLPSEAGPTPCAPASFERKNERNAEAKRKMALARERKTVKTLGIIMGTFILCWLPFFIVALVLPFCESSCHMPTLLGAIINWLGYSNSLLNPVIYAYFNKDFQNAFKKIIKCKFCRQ

This assay has as its target 5-hydroxytryptamine receptor 1A (Homo sapiens) (UniProt P08908). As to the kind of experiment: human 5-HT1a receptor antagonists, primary screen, cell-based, CHO, Ga15 NFAT-bla reporter (AID 612).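 Note: receptor stimulated by 5-CT agonist at 100 nM near EC80; beta-lactamase reporter measured by ratiometric fluorescence of a cleavable substrate.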 The note with it: CHO 5-HT1a Ga15 NFAT-bla reporter, antagonist mode; at 10 µM; hits give high values.
For `Cc1cccc2nc(CNc3ccc(F)cc3)cn12`, the inhibition is -11.2% (inactive).

`CCOC(=O)C1CCCN(C(=O)CN(c2ccc(OC)cc2)S(=O)(=O)c2c(C)noc2C)C1` (configuration not stated): the inhibition is -9.3% (inactive).

On to `Cc1ccccc1Nc1nc(N)nc(CN2CCN(c3ccccn3)CC2)n1`, for which the inhibition was 2% (inactive).

With `CCOc1ccc(-c2cn(S(=O)(=O)c3cccc4nsnc34)nc2N)cc1`, the inhibition is 11.8% (inactive).

Consider `Cc1nc(C)c2c(c1C(F)(F)F)-c1ccccc1C2(F)F`, for which the inhibition was -9.3% (inactive).

For the compound `CN1C(=O)CC(N2CCN(c3ccccn3)CC2)C1=O` (configuration not stated), the inhibition was -2.2% (inactive).

For `Cc1ccnc(SCCn2c(Br)nc3c2c(=O)[nH]c(=O)n3C)n1`, the inhibition was -4.8% (inactive).

As to `Cc1ccc(C(=O)NC2CCN(C(=O)N3CCOCC3)CC2)cc1`, the inhibition is -11.8% (inactive).

`Cc1c(C(=O)NCCN2CCOCC2)sc2nc(-c3ccc(F)cc3)cn12`: the inhibition was -8% (inactive).

In the case of `Cc1ccc(-n2c(Cc3cccs3)nnc2SCC(=O)OC(C)C)cc1`, the inhibition was 8.6% (inactive).

Turning to `COc1cc(Cl)c(S(=O)(=O)n2cnc(C)c2)cc1Cl`, the inhibition was -7.5% (inactive).

For `COc1cc(OC)c(NC(=O)c2ccc(Br)o2)cc1Cl`, the inhibition was 5.1% (inactive).

`O=S(=O)(NCc1ccccn1)c1ccc(F)cc1`: the inhibition is -4.1% (inactive).

Regarding `COc1ccc(OC)c(C(c2nnnn2C(C)(C)C)N2CCc3ccccc3C2)c1` (configuration not stated), the inhibition is 48.2% (active).

For the compound `O=C(CCc1ccccc1)Nc1cccc(-c2nnc(-c3ccco3)o2)c1`, the inhibition is 10% (inactive).

Consider `COC(=O)c1ccc(NC(=O)CSc2nnc(Cc3cccn3C)n2-c2ccc(F)cc2)cc1`, for which the inhibition is 3.3% (inactive).

For `O=C(CSc1nnc(-c2cnccn2)n1Cc1ccco1)c1ccc(Cl)c(Cl)c1`, the inhibition was 9.1% (inactive).

Regarding `CN(CCC#N)c1ncnc2scc(-c3ccccc3)c12`, the inhibition is 11.5% (inactive).

For the compound `CCOC(=O)Cn1c2c(c(-c3ccccc3OC)cc1=O)CCCC2`, the inhibition is 17.8% (inactive).

Take `O=C(NCCN1CCOCC1)c1ccc2c(c1)ncn2C1CCCC1`: the inhibition is -8% (inactive).

Turning to `O=C(Nn1cc(C(=O)N2CCN(c3ccccc3F)CC2)c2ccccc2c1=O)c1cnccn1`, the inhibition is 0.3% (inactive).

With `CCOC(=O)CSc1nc2c(sc(=S)n2CCc2ccccc2)c(=O)n1Cc1ccco1`, the inhibition is 58.2% (active).

With `N#Cc1ccc(COC(=O)Cn2nnc(-c3ccccc3)n2)cc1`, the inhibition was 7.6% (inactive).

With `C/C(CC(O)(/C=N/O)c1ccccc1)=N\O` (configuration not stated), the inhibition was 7.7% (inactive).

As to `Cc1cc(C)n(-c2ccc(Cl)c(C(=O)O)n2)n1`, the inhibition was -12.6% (inactive).

With `Nc1nonc1-c1nc2ccccc2n1CCC(=O)O`, the inhibition is -21.2% (inactive).

On to `O=C(CN1CCOCC1)Nc1c2c(nc3c1CCC3)CCC2`, for which the inhibition was 2.1% (inactive).

Consider `COc1ccccc1-n1cnc2cc(NS(=O)(=O)c3ccccc3)ccc21`, for which the inhibition is 26.7% (inactive).

For the compound `COc1ccc(C(C(O)C(=O)c2c[nH]c3ccccc23)N2CCN(c3ccccc3)CC2)cc1` (configuration not stated), the inhibition is 43.9% (active).

Regarding `Clc1ccc(C=NC23CN4CN(CN(C4)C2)C3)cc1`, the inhibition was -6.9% (inactive).

On to `O=C(Nc1ccc(-c2nnc(-c3ccccc3)o2)cc1)C1CCCO1` (configuration not stated), for which the inhibition was 9.7% (inactive).

With `C=CCNc1nnc(C)c2ccccc12`, the inhibition was 0.9% (inactive).

With `CCOC(=O)C1(Cc2ccc(O)cc2)NC(c2ccccc2F)C2C(=O)N(C)C(=O)C21` (configuration not stated), the inhibition was 6.2% (inactive).

With `Cc1noc(C)c1S(=O)(=O)NCCc1ccc(S(N)(=O)=O)cc1`, the inhibition was -7.6% (inactive).

With `Cc1ccc(CNC(=O)CCCNC(=O)c2ccc(Cl)cc2)n1C`, the inhibition is -4.8% (inactive).

In the case of `O=S(=O)(Nc1ccccc1N1CCOCC1)c1ccc(Cl)s1`, the inhibition is 4.3% (inactive).

On to `CSCC[C@H](NC(=O)NCc1cccs1)C(=O)O`, for which the inhibition was 4.7% (inactive).

On to `CC1Cc2ccccc2N1C(=O)CSc1nnc(-c2ccc(S(=O)(=O)N3CCCCC3)cc2)o1` (configuration not stated), for which the inhibition was 1.4% (inactive).

In the case of `O=C1c2cccnc2C(=O)N1Cc1cccs1`, the inhibition was -0.8% (inactive).

With `COc1ccccc1NC(=O)CSc1nc2sc(C)c(C)c2c(=O)n1Cc1ccco1`, the inhibition was 19.2% (inactive).

For `CC(=O)C1C(c2cccc(Oc3ccccc3)c2)NC(=O)NC1(O)C(F)(F)F` (configuration not stated), the inhibition is -16.2% (inactive).

Regarding `CC1CCN(c2oc(-c3ccccc3F)nc2C#N)CC1`, the inhibition is 13.1% (inactive).

As to `Cc1oc2nc(SCC(=O)NCc3cccnc3)nc(N)c2c1C`, the inhibition was 5.1% (inactive).

Consider `COc1ccccc1N1CCN(C(=O)CN(Cc2ccc(Cl)cc2)S(C)(=O)=O)CC1`, for which the inhibition was 17.7% (inactive).

As to `O=C(O)CCN1C(=O)CC2(CCCCC2)C1=O`, the inhibition was 6.3% (inactive).

In the case of `O=C(Nc1nnc(-c2ccc(Cl)cc2)o1)c1ccccc1Br`, the inhibition was 8.9% (inactive).

For `Cn1nc(-c2ccc(N3CCOCC3)c(NC(=O)c3ccccc3)c2)c2ccccc2c1=O`, the inhibition was 26.6% (inactive).

For the compound `O=C(O)c1cscn1`, the inhibition was -20.4% (inactive).

Regarding `O=C(CSc1nnc(Cn2cnc3ccccc32)o1)c1ccccc1`, the inhibition is -8.1% (inactive).

Turning to `O=C(OCC(O)C(O)COC(=O)c1ccccc1)c1ccccc1` (configuration not stated), the inhibition is -11.9% (inactive).

On to `CCOc1cc(/C=N/n2cnnc2)c(Br)cc1O`, for which the inhibition is -8.1% (inactive).

Turning to `COc1cc(C2C(C(=O)c3ccc(C)o3)=C(O)C(=O)N2CCc2ccccc2)ccc1O` (configuration not stated), the inhibition is -1.1% (inactive).

As to `COc1ccccc1-n1cnc2cc(C(=O)NCC3CCCO3)ccc21` (configuration not stated), the inhibition is 10.8% (inactive).

With `Cc1ccc(C)c(NC(=O)C2CC(=O)N(C(C)C)C2)c1` (configuration not stated), the inhibition is -1.5% (inactive).

Consider `Cc1noc(C)c1S(=O)(=O)N(CC(=O)Nc1ccc2c(c1)OCCO2)c1ccc(C(C)C)cc1`, for which the inhibition was 2% (inactive).

For `CN(C)/C=C1\C=C(c2ccccc2)OC1=O`, the inhibition was -8.2% (inactive).

With `CN1C(=O)c2ccccc2C(C(=O)NCCCN2CCCC2)C1c1c[nH]c2ccccc12` (configuration not stated), the inhibition is -6.4% (inactive).

As to `C=CCSc1nnc(Cn2c(=O)sc3ccccc32)n1C`, the inhibition was -0.5% (inactive).

As for `CCC1C(C#N)=C(SC)NC2=C1C(=O)CC(C)(C)C2` (configuration not stated), the inhibition was 0.2% (inactive).

In the case of `COc1ccccc1N1CCN(Cc2nnnn2CCc2ccccc2)CC1`, the inhibition is 5.1% (inactive).

For `COC(=O)N1CN(C(=O)OC)CN(C(=O)OC)C1`, the inhibition is -7% (inactive).

On to `C=CCn1c(SCn2nnc3ccccc3c2=O)nnc1-c1ccc(Cl)cc1`, for which the inhibition was -2.8% (inactive).

Regarding `COc1ccccc1-n1nnnc1S(=O)(=O)Cc1ccc(Cl)cc1`, the inhibition is 82.7% (active).

With `CN1CCN(C(=O)C2C3C=CC(C3)C2C(=O)O)CC1` (configuration not stated), the inhibition is -4% (inactive).

`CCOC(=O)C1CCN(Cc2coc3ccc(Cl)cc3c2=O)CC1`: the inhibition was 5% (inactive).

Turning to `CCOC(=O)CN1CC23C=CC(O2)C(C(=O)Nc2ccc(F)cc2)C3C1=O` (configuration not stated), the inhibition was -5.1% (inactive).

Take `O=C(C1CC1)N1CCN=C1SCc1ccc(Cl)cc1`: the inhibition is 13% (inactive).

`CCN1CCN(Cc2nc3c(c(=O)n(C)c(=O)n3C)n2CC(=O)c2ccccc2)CC1`: the inhibition is 4.5% (inactive).

As for `COc1ccc(O)c(C=Nc2cc(C)on2)c1`, the inhibition is 4.6% (inactive).

Regarding `COc1ccc(NC(=O)c2cccc(NC(=O)c3ccco3)c2)c(OC)c1`, the inhibition is 5.2% (inactive).

Consider `Cc1ccc(C(=O)Nc2nnc(-c3cccs3)s2)cc1C`, for which the inhibition is -13.8% (inactive).

`Cn1c(C(=O)NCCCN2CCN(c3cccc(Cl)c3)CC2)cc2c(=O)n(C)c3ccccc3c21`: the inhibition is 47.4% (active).

`COCCOC(=O)C1=C(C)NC(=O)CC1c1cc2c(cc1Br)OCO2` (configuration not stated): the inhibition is 3.2% (inactive).

Regarding `CCn1c(SCC(=O)Nc2nccs2)nnc1-c1ccncc1`, the inhibition is -5% (inactive).

Take `CCOC(=O)N1CCC(Nc2c(NCCN3CCN(c4cccc(Cl)c4)CC3)c(=O)c2=O)CC1`: the inhibition was 1.9% (inactive).

On to `COc1cc2[nH]c(=S)n(CCN3CCCCC3C)c(=O)c2cc1OC` (configuration not stated), for which the inhibition is 2.5% (inactive).

For `CCOC(=O)c1cnc(-n2nc(C)cc2C)nc1Nc1cccc(C(C)=O)c1`, the inhibition was 12.1% (inactive).

Regarding `CCOc1cc(-c2noc(CCC(=O)N3CCOCC3)n2)ccc1OC`, the inhibition is -10.7% (inactive).

As for `CCN1CCN(c2c(Cl)cccc2NC(=O)c2ccc(Br)o2)CC1`, the inhibition was 63.5% (active).

`Cc1ccc(-c2noc(CCC(=O)Nc3ccccc3N3CCN(C)CC3)n2)cc1`: the inhibition is 5.2% (inactive).

Consider `CC(C)COC(=O)c1ccc(NC(=O)C2C3C=CC(C3)C2C(=O)O)cc1` (configuration not stated), for which the inhibition is 4.8% (inactive).

Take `COCCNC(=O)Cn1cc2c(n1)CCCCC2`: the inhibition was -1.6% (inactive).

Turning to `C/C(=C\C(=O)c1ccc(Br)cc1)N1CCCCC1`, the inhibition is 0.5% (inactive).

Consider `Cc1cc(C(=O)OCC(=O)c2c(N)n(C)c(=O)n(C)c2=O)c(C)o1`, for which the inhibition is -7.9% (inactive).

Regarding `CCOc1ccc(Cn2nnc(C(=O)NCc3ccccc3)c2N)cc1`, the inhibition is 10.3% (inactive).

Take `COc1ccc(OC)c(C(=O)CSc2nnc(-c3cccs3)o2)c1`: the inhibition was -4.9% (inactive).

Turning to `O=C(Cn1cnc2c(nnn2Cc2ccc(F)cc2)c1=O)NCc1ccc2c(c1)OCO2`, the inhibition is 2% (inactive).

Take `CCCc1nc(SCC(=O)Nc2ccccc2OC)c2c(=O)n(C)c(=O)n(C)c2n1`: the inhibition is 10.8% (inactive).

With `O=C(CSc1nnc2ccccn12)c1ccccc1`, the inhibition is 3.3% (inactive).

Regarding `Cc1ccc2c(C(=O)CN3CCCC3)c(C)[nH]c2c1`, the inhibition is 14.4% (inactive).

On to `Cc1cc2c(=O)n(C)c(SCC(=O)c3cc4ccccc4o3)nc2s1`, for which the inhibition is -6.7% (inactive).

Consider `Nc1ccc(-c2nnc(-c3ccc(-c4ccccc4)cc3)o2)cc1`, for which the inhibition was 62.6% (active).

For the compound `COC(=O)Cc1c(C)c2ccc(OCC(=O)NCc3ccc4c(c3)OCO4)cc2oc1=O`, the inhibition was 12.5% (inactive).

For `CS(=O)(=O)c1ccc2nc(NC(=O)C3C4C=CC(C4)C3C(=O)O)sc2c1` (configuration not stated), the inhibition is -0.7% (inactive).

As to `CCc1nnc(NC(=O)c2nc3nccc(C)n3n2)s1`, the inhibition is -1.7% (inactive).

On to `Fc1ccc2nc(Nc3nc4c(s3)CCCC4)sc2c1`, for which the inhibition is 16.8% (inactive).

For `CCCCOc1ccc(C(C)(O)CCN2CCOCC2)cc1` (configuration not stated), the inhibition was 8.9% (inactive).

Values taken from PubChem BioAssay AID612 (The Scripps Research Institute Molecular Screening Center, 2007).
